Source: PubChem
Giardia kill – Giardia lamblia killing; Giardia lamblia trophozoite viability; activity change, % at 7.66 µM, hits read low; actives 0.15% (n = 340,000); in the data active = activity change below about -80%; inconclusive = between about -30% and that limit;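 also: parasites exposed to compound for two days anaerobically before the ATP read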
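Anaerobic 48 hrs incubation at 37 deg C of 100 trophozoites/well with test compounds; ATPLite 1-Step luminescence, 15-30 min RT, reports cellular ATP as viability.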
IL1B secr inh – blocks inflammasome-driven IL-1 beta release; THP-1 LPS/ATP IL-1B secretion, AlphaLISA, 16 h; active compounds read low; activity change, % at 57.5 µM; actives 4.7% (n = 360,000); in the data active = activity change below about -50%; inconclusive = mostly about -30% to -49%
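THP-1 cells pretreated 1 hr with compounds (up to 57.5 uM final), then stimulated with LPS (250 ng/mL final) plus ATP (1.25 mM final); secreted IL-1B measured by AlphaLISA after 16 hr, decreased signal indicating inhibition.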
HT1080 IDH1KD tx – toxicity to HT-1080 IDH1 knockdown cells (counter line); HT-1080 IDH1 knockdown viability, ATP luminescence, 48 h; Potency, µM (series often up to 46.1 µM), most hits filed as cytotoxic; actives 2% (n = 360,000); AID 686971
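Cytotoxicity counter-line: IDH1KD HT-1080, 48 h, CellTiter-Glo. Curves classed by r2, magnitude and activity.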
HepG2 viability – HepG2 cytotoxicity, counter-screen for TGF-b inhibitors; Potency, µM (highest dose often 46.1 µM), hits mostly cytotoxic; AID 588856; actives 0.76% (n = 410,000); HepG2 CAGA-GFP viability, ATP luminescence, 18 h
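CellTiter-Glo luminescence gave cytotoxicity after 18 hours at 37 degrees C. The cells were HepG2 CAGA-GFP in 1% FBS DMEM, stimulated with 500 pg/mL TGF-beta after compound addition. %Activity was normalised to no-cell wells (complete cell-killing) and DMSO (no toxicity), and curves were fitted and classified.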
TGFb SMAD3 inh – TGF-b pathway inhibition; actives 1.2% (n = 410,000); HepG2 CAGA-GFP TGF-b/SMAD3 reporter, GFP fluorescence, 18 h; TGF-beta stimulated, 500 pg/mL final; Potency, µM (top dose mostly 46.1 µM), most hits filed as inhibitors; also: nearly all actives have a fitted effect of over 65% in size
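HEPG2 CAGA-GFP cells (1000/well, DMEM with 1% FBS) were pre-incubated 2 h at 37 degrees C, given compound by pin tool, then stimulated with TGF-beta at 500 pg/mL final for 18 h before per-cell GFP fluorescence imaging.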
HT1080NT lethal – kills 2HG-producing HT-1080-NT fibrosarcoma cells; HT-1080-NT fibrosarcoma viability, CellTiter-Glo ATP luminescence, 48 h; Potency, µM (highest dose often 46.1 µM), hits mostly cytotoxic; actives 1.6% (n = 360,000); AID 686970;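 also: NT is the 2HG producing partner of a matched IDH1 knockdown line; nearly all actives have a fitted effect of over 55% in size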
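Fibrosarcoma NT cells, 750 per well in 5% FBS RPMI, were exposed to compound for 48 hours. Viability: CellTiter-Glo luminescence.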
Large screens that a line does not name were inactive. The list is not random: actives were taken first. Their share in the collection is about 6.5%. Unless noted, calls follow the shape of the dose curve; as a rule, active = well fitted curve in the direction sought with a large enough effect; inconclusive = small, poorly fitted or top-dose-only effect, or another doubt; inactive = no such curve, though single readings can be large; an effect the other way counts as inactive or inconclusive.

CCCCNC(=O)c1ccc(Cn2c(=S)[nH]c3c([nH]c4ccc(OC)cc43)c2=O)cc1	HT1080 IDH1KD tx 18µM, TGFb SMAD3 inh inconclusive, HT1080NT lethal inconclusive
COc1ccc(-n2c(Cc3ccccc3)nnc2SCc2nc(-c3cccs3)no2)cc1	TGFb SMAD3 inh inconclusive (no result: Giardia kill, IL1B secr inh, HT1080 IDH1KD tx, HT1080NT lethal)
Cc1c(CN(C)C)c2c(n1Cc1ccccc1)C(=O)c1ccc(Br)cc1-2	IL1B secr inh -68, HT1080 IDH1KD tx inconclusive, HepG2 viability 18µM, TGFb SMAD3 inh inconclusive, HT1080NT lethal 18µM
Nc1nc(SCC(=O)Nc2cccc([N+](=O)[O-])c2)n[nH]1	none
O=C(NCc1ccc(Cl)cc1)C1CCN(S(=O)(=O)c2ccc(F)cc2)CC1	IL1B secr inh -64
CCN(CC)CC(=O)Nc1cccc2c1C(=O)c1ccccc1C2=O	none
COc1ccc(-n2nc3c(N4CCC(C(=O)NCC(C)c5ccccc5)CC4)nnc(C)c3c2C)cc1 (stereo unspecified)	IL1B secr inh -96, HT1080 IDH1KD tx inconclusive, TGFb SMAD3 inh inconclusive, HT1080NT lethal inconclusive
NS(=O)(=O)c1ccc(NC(=O)COC(=O)/C=C/c2ccc([N+](=O)[O-])cc2)cc1	none
COc1cc(CCC(=O)Nc2ccc(Br)c(C(F)(F)F)c2)cc(OC)c1OC	HT1080 IDH1KD tx inconclusive, TGFb SMAD3 inh 16µM
Cc1ccc(NC(=O)C2=CCN(S(=O)(=O)c3ccc(F)cc3)CC2)cc1	IL1B secr inh inconclusive
COc1ccc(-c2csc3ncnc(Nc4ccc(OC)c(OC)c4)c23)cc1	TGFb SMAD3 inh 10µM (no result: Giardia kill, IL1B secr inh, HT1080 IDH1KD tx, HT1080NT lethal)
CCN(CC)CCOC(=O)c1ccc(N/C=C(/C#N)c2nc(-c3ccc4c(c3)OCO4)cs2)cc1	Giardia kill -103
COc1ccc2nc(/N=C\N(C)C)sc2c1	none
O=S(=O)(NCCC1=CCCCC1)c1ccc(OC(F)(F)F)cc1	IL1B secr inh -91, TGFb SMAD3 inh inconclusive
Nc1nc2ccc(Cl)cc2[nH]1	none
COc1cc(C2c3cc4c(cc3OC(Nc3ccc(C(=O)O)cc3)C2C)OCO4)cc(OC)c1OC (stereo unspecified)	HT1080 IDH1KD tx inconclusive, TGFb SMAD3 inh inconclusive, HT1080NT lethal 0.52µM
COc1ccc(C(=O)N(C)CC2CCN(CCc3cccc(C(F)(F)F)c3)CC2)cc1C	IL1B secr inh -61, TGFb SMAD3 inh inconclusive
Cc1ccc(-c2nc(CS(=O)CC(=O)NCCCN3CCN(Cc4ccccc4)CC3)c(C)o2)cc1 (stereo unspecified)	IL1B secr inh -71, HT1080 IDH1KD tx inconclusive, TGFb SMAD3 inh inconclusive
CC(=O)c1cccc(NC(=O)Cn2cnc(S(=O)(=O)N3CCc4ccccc43)c2)c1	none
CCOc1ccc(CN(CCc2ccc3c(c2)OCO3)Cc2cc(OC)c(OC)cc2OC)cc1	TGFb SMAD3 inh 11.2µM (no result: Giardia kill, IL1B secr inh, HT1080 IDH1KD tx, HT1080NT lethal)
N#CC1=C(SCc2ccccc2)NC2=C(C(=O)CCC2)C1c1ccc2c(c1)OCO2 (stereo unspecified)	none
COc1ccc(CNCC(O)(c2ccccc2)c2ccccc2)cc1	IL1B secr inh -78
CCOC(=O)[C@]12CCC=C1N(CCC1=CCCCC1)C(=O)[C@H](CC(=O)NCC1CCCCC1)C2	HT1080 IDH1KD tx inconclusive (no result: Giardia kill, HepG2 viability, TGFb SMAD3 inh)
COc1ccc(C(=O)O/N=C(\N)c2ccc(OC)c(OC)c2)c(OC)c1	IL1B secr inh -54
Cn1nnnc1Sc1ncnc2scc(-c3ccc([N+](=O)[O-])cc3)c12	TGFb SMAD3 inh 13µM (no result: IL1B secr inh, HT1080 IDH1KD tx, HT1080NT lethal)
O=C(NC1CCCC1)C(c1ccccc1)N(C(=O)c1ccno1)c1ccccc1 (stereo unspecified)	none
CCCCN(C)CCN1C(=O)C2C(C(=O)Nc3ccc(Cl)cc3)C3C=CC2(O3)C1C(=O)NC1CCCCC1 (stereo unspecified)	IL1B secr inh -60, HT1080 IDH1KD tx inconclusive
O=[N+]([O-])c1cccc(/C=N/N2CCN(Cc3ccccc3)CC2)c1	Giardia kill inconclusive
O=C1S/C(=C\C=C\c2ccco2)C(=O)N1c1ccccc1	IL1B secr inh -78, HT1080 IDH1KD tx inconclusive, TGFb SMAD3 inh inconclusive, HT1080NT lethal inconclusive
COc1ccc(S(=O)(=O)Nc2cccc(C(C)=O)c2)cc1Br	IL1B secr inh -71, TGFb SMAD3 inh inconclusive
CCOc1ccccc1NC(=O)c1ccc(-n2cncn2)nc1	none
CC(=O)OC1CCC2C3CCc4cc(O)ccc4C3CCC12C (stereo unspecified)	HT1080 IDH1KD tx inconclusive, HT1080NT lethal inconclusive
CCc1nc2ccc(C(=O)Nc3cc(-c4ccccc4)ccc3OC)cn2c1N(C=O)CCC(C)C	IL1B secr inh -60, HT1080 IDH1KD tx inconclusive, TGFb SMAD3 inh inconclusive (no result: Giardia kill)
CCOC(=O)C1=C(C)N(C)C(C)=C(C(=O)OCC)C1c1cccnc1	none
COc1ccc(CNC(=O)COC(=O)CC2CCCC2)cc1	Giardia kill inconclusive
O=C(CCOc1ccccc1)Nc1ccnn1C1CCN(CCc2ccccc2)CC1	IL1B secr inh -51.5
C=Cc1ncc(OC)c2c1[nH]c1ccccc12	IL1B secr inh -107.2, HT1080 IDH1KD tx inconclusive, HepG2 viability 12.6µM, TGFb SMAD3 inh 20µM, HT1080NT lethal 16.4µM
CCOC(=O)C1Oc2ccccc2C(c2ccc(F)cc2)=C1C(=O)OC (stereo unspecified)	TGFb SMAD3 inh inconclusive
O=C(c1ccc(S(=O)(=O)Nc2ccccc2)cc1)N1CCCC(C(F)(F)F)C1 (stereo unspecified)	none
Cc1ccc(-c2nn(-c3ccccc3)cc2CO)o1	none
O=C(N/N=C/c1ccccc1Cl)c1cccc(F)c1	IL1B secr inh inconclusive
COc1ccc(Cc2c3cc(OC)c(OC)cc3cc[n+]2C)cc1OC	none
CC1(C)O[C@@H]2C[C@H]3[C@@H]4CCC5=CC(=O)C=C[C@]5(C)[C@@]4(F)[C@@H](O)C[C@]3(C)[C@]2(C(=O)CO)O1	IL1B secr inh inconclusive, HT1080 IDH1KD tx inconclusive, HT1080NT lethal inconclusive
COC(=O)Nc1ccc2c(c1)N(C(=O)CCCl)c1ccccc1S2	IL1B secr inh -96, HT1080 IDH1KD tx inconclusive, TGFb SMAD3 inh inconclusive
Cn1c(N)c(C#N)c2c(c1=S)CSC(C)(C)C2	none
O=C(Nc1ccc(CN2CCOCC2)cc1)c1ccc(-c2cc(Cl)ccc2Cl)o1	IL1B secr inh -64, HT1080 IDH1KD tx inconclusive, HT1080NT lethal inconclusive
COc1ccc(S(=O)(=O)NC2CC(C)(C)NC(C)(C)C2)cc1C(C)C	none
CC1(C)Cc2cccc(OCC(=O)NCCOc3ccccc3)c2O1	TGFb SMAD3 inh inconclusive
